Most compounds without a hit are left out; they make up all but 6.9% or so of the library.
JMJD2A Tudor – blocks the human JMJD2A Tudor domain; O75164; AlphaScreen JMJD2A-Tudor / H3K4me3 peptide binding; Potency, µM (doses to about 114 µM), most hits filed as inhibitors; 390,000 compounds, 4.4% hits; further: nearly all actives have a fitted effect of over 50% in size
PLK1 PBD block – PLK1 (human) polo-box domain binding inhibition | P53350 | Plk1 PBD binding of FITC phosphopeptide, fluorescence polarization | Potency, µM, most hits filed as inhibitors | 360,000 compounds, 2.8% hits; further: series mostly up to about 57 µM; nearly all actives have a fitted effect of over 65% in size
HP1b binding inh – inhibitors of HP1-beta chromodomain binding to methylated histone tails. P83916. AlphaScreen HP1-beta / biotin-H3K9me3 peptide binding. Potency, µM (series often up to 114 µM), usual class: inhibitors. 390,000 compounds, 0.56% hits. AID 540317; further: nearly all actives have a fitted effect of over 70% in size
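AlphaScreen: HP1-beta (50 nM) preformed 30 min with biotin-H3(1-18)K9me3 peptide (50 nM) in PBS pH 7.4, 0.01% Tween-20. Compound added for 30 min at RT, then streptavidin donor/nickel chelate acceptor beads (10 ug/mL) for 30 min.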
L3MBTL1 block – inhibitors of human L3MBTL1; Q9Y468; AlphaScreen L3MBTL1–H3K9me1 peptide binding; Potency, µM (series often up to 57.1 µM), most hits filed as inhibitors; 230,000 compounds, 0.66% hits; AID 485360; further: nearly all actives have a fitted effect of over 60% in size
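First, the protein-peptide complex forms for 30 min at room temperature (L3MBTL1 50 nM, biotinylated H3K9me1 peptide 75 nM). Next, compounds are pin-transferred and incubated 30 min. Finally, AlphaScreen beads are added and read after 30 min.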
VDR inhibitor – vitamin D3 receptor (human) inhibition; P11473; VDR-SRC2-3 peptide fluorescence polarization, 2 h; Potency, µM, usual class: inhibitors; 400,000 compounds, 0.93% hits; AID 504847
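Signal is fluorescence polarization, reporting how far test compounds block the interaction of VDR with the SRC2-3 coregulator peptide after a 2 h room-temperature incubation.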
BAZ2B block – BAZ2B (human) inhibition | Q9UIF8 | Potency, µM (highest dose often 114 µM), usual class: inhibitors | AlphaScreen BAZ2B-H3K14Ac peptide displacement | 360,000 compounds, 4.4% hits; further: nearly all actives have a fitted effect of over 60% in size
Target sequence (Q9UIF8 whole entry, looked up): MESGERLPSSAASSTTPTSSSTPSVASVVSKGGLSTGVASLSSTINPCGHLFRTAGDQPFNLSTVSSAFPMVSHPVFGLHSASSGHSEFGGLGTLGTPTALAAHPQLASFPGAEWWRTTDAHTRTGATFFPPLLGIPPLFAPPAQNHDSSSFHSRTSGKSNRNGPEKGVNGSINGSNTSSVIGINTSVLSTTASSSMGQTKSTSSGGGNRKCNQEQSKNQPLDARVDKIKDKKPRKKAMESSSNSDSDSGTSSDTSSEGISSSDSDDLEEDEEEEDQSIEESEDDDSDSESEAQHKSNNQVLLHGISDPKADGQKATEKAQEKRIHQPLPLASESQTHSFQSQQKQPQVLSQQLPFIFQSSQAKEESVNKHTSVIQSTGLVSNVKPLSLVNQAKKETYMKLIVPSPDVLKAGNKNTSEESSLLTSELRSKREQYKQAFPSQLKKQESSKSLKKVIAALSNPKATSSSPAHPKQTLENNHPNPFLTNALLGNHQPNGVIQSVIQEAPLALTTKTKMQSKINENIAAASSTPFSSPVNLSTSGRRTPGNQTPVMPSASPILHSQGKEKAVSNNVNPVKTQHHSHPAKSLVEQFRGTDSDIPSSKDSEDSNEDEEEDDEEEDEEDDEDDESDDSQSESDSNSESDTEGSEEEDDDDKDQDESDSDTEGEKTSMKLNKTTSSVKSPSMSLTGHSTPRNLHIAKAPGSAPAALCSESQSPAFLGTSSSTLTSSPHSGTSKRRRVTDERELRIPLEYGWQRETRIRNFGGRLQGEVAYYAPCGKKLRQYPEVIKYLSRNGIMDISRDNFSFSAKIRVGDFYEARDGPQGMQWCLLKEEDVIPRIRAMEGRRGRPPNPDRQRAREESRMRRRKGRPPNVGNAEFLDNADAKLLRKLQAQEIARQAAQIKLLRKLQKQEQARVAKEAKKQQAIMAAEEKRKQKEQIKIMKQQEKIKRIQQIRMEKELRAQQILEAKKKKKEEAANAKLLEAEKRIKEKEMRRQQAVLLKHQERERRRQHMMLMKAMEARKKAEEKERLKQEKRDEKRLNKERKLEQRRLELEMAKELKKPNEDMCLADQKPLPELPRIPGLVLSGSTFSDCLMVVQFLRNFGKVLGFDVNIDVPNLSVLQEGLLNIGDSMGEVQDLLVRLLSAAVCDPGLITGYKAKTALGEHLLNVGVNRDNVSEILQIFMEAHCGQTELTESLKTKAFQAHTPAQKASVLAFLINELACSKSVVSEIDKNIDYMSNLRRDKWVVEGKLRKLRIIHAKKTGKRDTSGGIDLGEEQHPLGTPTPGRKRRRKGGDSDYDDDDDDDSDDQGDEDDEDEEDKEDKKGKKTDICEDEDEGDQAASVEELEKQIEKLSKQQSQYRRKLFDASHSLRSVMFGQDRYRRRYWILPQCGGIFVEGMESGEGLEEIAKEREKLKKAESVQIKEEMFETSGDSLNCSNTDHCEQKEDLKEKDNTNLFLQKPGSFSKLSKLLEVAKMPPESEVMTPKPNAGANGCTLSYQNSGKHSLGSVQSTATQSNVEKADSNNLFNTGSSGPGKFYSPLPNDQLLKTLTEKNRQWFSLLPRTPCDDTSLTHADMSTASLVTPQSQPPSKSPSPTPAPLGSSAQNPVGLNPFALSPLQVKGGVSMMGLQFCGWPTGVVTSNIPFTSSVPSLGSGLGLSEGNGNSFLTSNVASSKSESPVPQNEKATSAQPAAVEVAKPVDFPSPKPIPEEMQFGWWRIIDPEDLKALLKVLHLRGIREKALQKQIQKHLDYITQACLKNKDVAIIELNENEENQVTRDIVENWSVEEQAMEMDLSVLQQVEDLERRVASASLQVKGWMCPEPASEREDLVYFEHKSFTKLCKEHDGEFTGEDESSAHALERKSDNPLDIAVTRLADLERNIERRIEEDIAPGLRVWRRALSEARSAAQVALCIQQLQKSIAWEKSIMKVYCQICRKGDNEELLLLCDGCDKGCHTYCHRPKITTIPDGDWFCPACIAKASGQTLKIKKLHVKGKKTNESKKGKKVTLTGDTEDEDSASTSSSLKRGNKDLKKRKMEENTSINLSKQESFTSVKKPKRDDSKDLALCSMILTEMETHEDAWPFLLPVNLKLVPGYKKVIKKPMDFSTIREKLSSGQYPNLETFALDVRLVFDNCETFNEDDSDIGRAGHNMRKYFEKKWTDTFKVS
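Multi-concentration screen (max 110 uM) measuring displacement of acetylated histone H3 peptide from BAZ2B by AlphaScreen, using 50 nM protein, 50 nM peptide and 10 ug/mL streptavidin donor plus Ni-chelate acceptor beads.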
Of the large screens only hits and unclear results are named; the others gave an inactive call. The call rests on the fitted dose curve; in most records, active means well fitted curve in the direction sought with a large enough effect; inconclusive means small, poorly fitted or top-dose-only effect, or another doubt; inactive means no such curve, though single readings can be large; an effect the other way counts as inactive or inconclusive.

Cc1cc(O)c(CN(C)C)c2c1C(=O)/C(=C/c1ccco1)O2	none (no result: L3MBTL1 block)
Cc1cccc(C(=O)Nc2cccc(OC(=O)c3cccc(C)c3)c2)c1	none
O=c1[nH]c(CN2CCN(c3ccccc3Cl)CC2)nc2ccsc12	none
CCCCNC(=O)NS(=O)(=O)c1ccc(NC(=O)CCC(=O)c2cccs2)cc1	none (no result: L3MBTL1 block)
N#Cc1ccccc1OCC(=O)N1CCN(c2ccccc2)CC1	none (no result: PLK1 PBD block, L3MBTL1 block)
Cn1c(SCC(=O)NC2CCCCC2)nnc1-c1ccccn1	BAZ2B block 79µM (no result: L3MBTL1 block)
COc1ccc(Nc2cccc3ccccc23)cc1	JMJD2A Tudor 56.2µM, HP1b binding inh inconclusive, BAZ2B block inconclusive
Clc1ccccc1Nc1nc(-c2cccnc2)cs1	BAZ2B block 56µM
COc1ccc(Nc2nc(NN)nc(Nc3ccc(OC)cc3)n2)cc1	JMJD2A Tudor 44.7µM, L3MBTL1 block inconclusive, BAZ2B block 25.1µM
CCOC(=O)CSC1=Nc2ccccc2C2=NC(CCC(=O)NCc3ccccc3)C(=O)N12 (stereo unspecified)	none (no result: PLK1 PBD block, L3MBTL1 block)
O=C(NN1CCOCC1)c1ccc(Cl)s1	none
CC(C)CCNC(=O)c1onc(CSc2ccccn2)c1C(=O)NCCC(C)C	JMJD2A Tudor 35µM, PLK1 PBD block 27µM, VDR inhibitor inconclusive (no result: L3MBTL1 block, BAZ2B block)
O=C(NNC1=C(C(=O)C(F)(F)F)CCC1)c1cccc(O)c1	none
COc1cc(NC(=O)c2ccc(COCC(F)(F)F)cc2)cc(OC)c1OC	PLK1 PBD block 4.7µM
Cc1cc(=O)oc2cc(OCC(=O)Nc3c(C)n(C)n(-c4ccccc4)c3=O)c(Cl)cc12	BAZ2B block 79µM
O=C(CSc1ccccn1)N1CCN(c2cccc(Cl)c2)CC1	JMJD2A Tudor 79µM, PLK1 PBD block 12µM, VDR inhibitor inconclusive (no result: L3MBTL1 block)
CCN(CC)C(=O)c1c(NC(=O)c2ccccc2F)sc2c1CCC(C(C)(C)C)C2 (stereo unspecified)	none (no result: PLK1 PBD block, L3MBTL1 block)
CC(C)CNC(=O)c1cccc(NC(=O)C(C)Oc2ccccc2)c1 (stereo unspecified)	PLK1 PBD block 27µM
COCCCN1C(=O)C(CC(=O)NCCN2CCOCC2)CC(C(=O)N2CCOCC2)=C1C (stereo unspecified)	none (no result: JMJD2A Tudor, HP1b binding inh, L3MBTL1 block, VDR inhibitor, BAZ2B block)
O=C(C1CCN(S(=O)(=O)c2ccccc2)CC1)N1CCN(Cc2ccc3c(c2)OCO3)CC1	none (no result: L3MBTL1 block)
CC(C)CCNC(=O)C(c1ccc(O)cc1)N(C(=O)C1COc2ccccc2O1)c1cccc(O)c1 (stereo unspecified)	JMJD2A Tudor inconclusive, PLK1 PBD block 19µM, HP1b binding inh inconclusive
Cc1cc(Cl)ccc1OCCCC(=O)NN	none
CCCCNC(=O)c1cn(C)c2ccc(S(=O)(=O)N3CC(C)CC(C)C3)cc2c1=O (stereo unspecified)	none (no result: L3MBTL1 block)
CCc1cccc(C)c1NC(=S)NCc1ccc2[nH]c(C)cc2c1	JMJD2A Tudor inconclusive, BAZ2B block 40µM
O=C(C1CCN(Cc2ccccc2O)CC1)N1CCN(Cc2ccc3c(c2)OCO3)CC1	JMJD2A Tudor 2.8µM, HP1b binding inh inconclusive, BAZ2B block inconclusive (no result: L3MBTL1 block)
CSCC[C@H](NC(=O)[C@H](CC(C)C)NC(=O)[C@H](Cc1c[nH]c2ccccc12)NC(=O)[C@H](CCC(N)=O)NC(=O)[C@@H](NC(=O)[C@H](Cc1ccccc1)NC(=O)[C@H](CC(=O)O)NC(=O)[C@H](CCC(N)=O)NC(=O)[C@H](C)NC(=O)[C@H](CCCNC(=N)N)NC(=O)[C@H](CCCNC(=N)N)NC(=O)[C@H](CO)NC(=O)[C@H](CC(=O)O)NC(=O)[C@H](CC(C)C)NC(=O)[C@H](Cc1ccc(O)cc1)NC(=O)[C@H](CCCCN)NC(=O)[C@H](CO)NC(=O)[C@H](Cc1ccc(O)cc1)NC(=O)[C@H](CC(=O)O)NC(=O)[C@H](CO)NC(=O)[C@@H](NC(=O)[C@H](Cc1ccccc1)NC(=O)[C@@H](NC(=O)CNC(=O)[C@H](CCC(N)=O)NC(=O)[C@H](CO)NC(=O)[C@@H](N)Cc1cnc[nH]1)[C@@H](C)O)[C@@H](C)O)C(C)C)C(=O)N[C@@H](CC(N)=O)C(=O)N[C@H](C(=O)O)[C@@H](C)O	none (no result: JMJD2A Tudor, PLK1 PBD block, HP1b binding inh, L3MBTL1 block, BAZ2B block)
COc1ccc(-n2ccc(=O)c(C(=O)Nc3ccc(S(=O)(=O)Nc4nccs4)cc3)n2)cc1	JMJD2A Tudor 56µM, PLK1 PBD block inconclusive, BAZ2B block inconclusive (no result: L3MBTL1 block)
Nc1c(Br)cc(Br)c2cccnc12	none (no result: PLK1 PBD block, L3MBTL1 block, BAZ2B block)
CCOC(=O)C1C(C(=O)Nc2cccc(C(F)(F)F)c2)C1C(=O)NC(C)C (stereo unspecified)	none
N#Cc1c(-n2cccc2/C=N/O)sc2c1CCCC2	JMJD2A Tudor 45µM, HP1b binding inh inconclusive, BAZ2B block 45µM
O=C(NCCCN1CCCC1=O)c1c(O)nc2sccn2c1=O	JMJD2A Tudor 35µM
CCN(Cc1ccccc1)c1ccc(/C=N/NS(=O)(=O)c2ccc(C)c([N+](=O)[O-])c2)cc1	JMJD2A Tudor inconclusive, PLK1 PBD block 24µM, HP1b binding inh inconclusive, VDR inhibitor inconclusive, BAZ2B block inconclusive
COc1ccc(Br)cc1CNc1ccccc1	JMJD2A Tudor 18µM, HP1b binding inh inconclusive, BAZ2B block 50µM

Source: PubChem (National Center for Advancing Translational Sciences (NCATS))
